# Experimental data published in PubChem BioAssay (Tox21).
# Several values for one entry are separate records, joined by “and”; a condition that tells them apart may be missing. Identical values can stand only once. A number with no mark means an inactive call. Inconclusive results are not listed. Entries that show only a call come without a potency. Activity calls are given as the source filed them. The call rests on the fitted dose curve; in most records, active means well fitted curve in the direction sought with a large enough effect in the repeat runs; inconclusive means weak or mixed curves; inactive means no such curve, though single readings can be large; an effect the other way counts as inactive or inconclusive.
# How the values were obtained:
# [1] = qHTS RealTime-Glo MT Cell Viability Assay in HEK293 cells - 40 hour (AID 1224874); conditions: RealTime-Glo luminescence; max response: active compounds read low; further: nearly all actives have a fitted effect of over 50% in size; further: potency means the concentration at half of the fitted maximal effect
# Method in brief: (§1)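 HEK293 cells mixed with RealTime-Glo reagents (NanoLuc plus cell-permeant prosubstrate) at 600 cells/well, preincubated 5 h at 37 C/5% CO2, then given 23 nL compound in DMSO. Nonlytic luminescence from viable cells was read at 0, 8, 16, 24, 32 and 40 h.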
# [2] = A CellTox Green Cytotoxicity Assay to monitor cytotoxicity in HEK293 cells - 24 hour (AID 1224875); further: series mostly up to about 77 µM; nearly all actives have a fitted effect of over 45% in size
# Method in brief: (§2)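 HEK293 cells premixed with CellTox Green dye were seeded at 600 cells/well and left 5 h at 37 C/5% CO2 before pin transfer of 23 nL compound in DMSO. Fluorescence from dye bound to dead-cell DNA was read during 40 h treatment.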
# [3] = A CellTox Green Cytotoxicity Assay to monitor cytotoxicity in HepG2 cells - 16 hour (AID 1224876); further: nearly all actives have a fitted effect of over 45% in size
# Method in brief: (§3)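 HepG2 cells were seeded together with the CellTox Green dye at 600 cells/well, left 5 h at 37 C/5% CO2, then given compounds in DMSO. Fluorescence from dye bound to dead-cell DNA was read repeatedly over 40 h of treatment at 37 C.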
# [4] = A CellTox Green Cytotoxicity Assay to monitor cytotoxicity in HepG2 cells - 24 hour (AID 1224878); further: nearly all actives have a fitted effect of over 45% in size
# Method in brief: as §3
# [5] = A CellTox Green Cytotoxicity Assay to monitor cytotoxicity in HepG2 cells - 40 hour (AID 1224879); further: nearly all actives have a fitted effect of over 40% in size
# Method in brief: as §3
# [6] = qHTS RealTime-Glo MT Cell Viability Assay in HEK293 cells - 0 hour (AID 1224880); further: top concentration of the series differs between compounds; nearly all actives have a fitted effect of over 45% in size
# Method in brief: as §1
# [7] = A CellTox Green Cytotoxicity Assay to monitor cytotoxicity in HEK293 cells - 32 hour (AID 1224881); further: nearly all actives have a fitted effect of over 40% in size
# Method in brief: as §2
# [8] = A CellTox Green Cytotoxicity Assay to monitor cytotoxicity in HepG2 cells - 0 hour (AID 1224882); further: nearly all actives have a fitted effect of over 35% in size
# Method in brief: as §3
# [9] = A CellTox Green Cytotoxicity Assay to monitor cytotoxicity in HepG2 cells - 32 hour (AID 1224883); further: nearly all actives have a fitted effect of over 50% in size
# Method in brief: as §3
# [10] = A CellTox Green Cytotoxicity Assay to monitor cytotoxicity in HEK293 cells - 8 hour (AID 1224884); further: nearly all actives have a fitted effect of over 35% in size
# Method in brief: as §2
# [11] = qHTS RealTime-Glo MT Cell Viability Assay in HepG2 cells - 16 hour (AID 1224885); further: nearly all actives have a fitted effect of over 50% in size
# Method in brief: (§4)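 Cells + NanoLuc/prosubstrate dispensed (600 cells/well) → 5 h at 37 C/5% CO2 → compounds in DMSO transferred → 40 h incubation at 37 C, luminescence read at 0, 8, 16, 24, 32, 40 h.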
# [12] = qHTS RealTime-Glo MT Cell Viability Assay in HEK293 cells - 24 hour (AID 1224886); further: nearly all actives have a fitted effect of over 50% in size; further: potency means the concentration at half of the fitted maximal effect
# Method in brief: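 Tox21 10K qHTS, HEK293, 600 cells/well, RealTime-Glo reagent co-dispensed with cells; 5 h preincubation, compound by pintool, 37 C, luminescence at 0–40 h.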
# [13] = qHTS RealTime-Glo MT Cell Viability Assay in HEK293 cells - 8 hour (AID 1224887)
# Method in brief: as §1
# [14] = A CellTox Green Cytotoxicity Assay to monitor cytotoxicity in HEK293 cells - 16 hour (AID 1224888); further: nearly all actives have a fitted effect of over 35% in size
# Method in brief: as §2
# [15] = qHTS RealTime-Glo MT Cell Viability Assay in HepG2 cells - 0 hour (AID 1224889); further: nearly all actives have a fitted effect of over 50% in size
# Method in brief: as §4
# [16] = A CellTox Green Cytotoxicity Assay to monitor cytotoxicity in HepG2 cells - 8 hour (AID 1224890); further: nearly all actives have a fitted effect of over 45% in size
# Method in brief: as §3
# [17] = qHTS assay to identify small molecule antagonists of the estrogen receptor alpha (ER-alpha) signaling pathway using the BG1 cell line in the presence of 0.1 nM 17-beta-estradiol - cell viability counter screen (AID 1259241); further: nearly all actives have a fitted effect of over 40% in size
# Method in brief: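 Viability in VM7Luc4E2 cells after 22 hr compound exposure under 0.1 nM 17beta-estradiol stimulation, by CellTiter-Fluor.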
# [18] = qHTS assay to identify small molecule antagonists of the androgen receptor (AR) signaling pathway using the MDA cell line in the presence of 0.5 nM R1881 - cell viability counter screen (AID 1259242); further: nearly all actives have a fitted effect of over 45% in size
# Method in brief: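 MDA-kb2 cells (human breast carcinoma, stably carrying MMTV-luciferase reporter) were exposed to compounds with 0.5 nM R1881 (final) for 16 hr at 37C, 0% CO2; viability then read as live-cell protease fluorescence (CellTiter-Fluor, 30 min) in the same wells.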
# [19] = molecular target: Androgen receptor (Homo sapiens) (UniProt P10275); assay: qHTS assay to identify small molecule antagonists of the androgen receptor (AR) signaling pathway using the MDA cell line in the presence of 0.5 nM R1881 (AID 1259243); further: nearly all actives have a fitted effect of over 50% in size
# Androgen receptor (Homo sapiens), sequence (P10275 whole entry, looked up): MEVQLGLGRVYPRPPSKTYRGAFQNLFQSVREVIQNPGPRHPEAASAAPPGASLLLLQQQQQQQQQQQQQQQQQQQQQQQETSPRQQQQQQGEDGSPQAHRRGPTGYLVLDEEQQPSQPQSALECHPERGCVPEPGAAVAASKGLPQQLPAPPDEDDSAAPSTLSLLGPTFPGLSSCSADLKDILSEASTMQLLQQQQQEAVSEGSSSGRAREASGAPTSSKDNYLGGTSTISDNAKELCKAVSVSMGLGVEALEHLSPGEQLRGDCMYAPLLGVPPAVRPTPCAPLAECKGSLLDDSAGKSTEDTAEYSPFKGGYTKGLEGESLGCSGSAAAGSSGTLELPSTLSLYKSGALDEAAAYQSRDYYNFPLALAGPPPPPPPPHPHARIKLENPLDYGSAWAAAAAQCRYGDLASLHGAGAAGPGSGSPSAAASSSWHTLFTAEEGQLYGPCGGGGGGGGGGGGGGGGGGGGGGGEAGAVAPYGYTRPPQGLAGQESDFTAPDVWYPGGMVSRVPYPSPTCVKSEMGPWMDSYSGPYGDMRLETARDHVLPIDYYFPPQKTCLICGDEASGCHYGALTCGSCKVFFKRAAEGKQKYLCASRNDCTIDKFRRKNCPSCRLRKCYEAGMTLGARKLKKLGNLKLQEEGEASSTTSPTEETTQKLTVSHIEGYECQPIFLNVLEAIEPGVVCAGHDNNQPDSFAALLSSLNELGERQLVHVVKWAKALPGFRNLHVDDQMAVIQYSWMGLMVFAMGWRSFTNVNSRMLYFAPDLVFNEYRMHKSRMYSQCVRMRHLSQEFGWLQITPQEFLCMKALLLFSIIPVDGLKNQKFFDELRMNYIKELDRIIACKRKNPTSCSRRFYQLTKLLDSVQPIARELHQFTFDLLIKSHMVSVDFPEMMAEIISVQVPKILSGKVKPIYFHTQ
# Method in brief: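 MDA-kb2 human breast carcinoma cells carrying an MMTV-luciferase reporter (AR- and GR-responsive) were plated, rested 5 hr at 37C, dosed with compounds, then stimulated with 0.5 nM R1881 (final) for 16 hr; luminescence was read after ONE-Glo.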
# [20] = qHTS RealTime-Glo MT Cell Viability Assay in HepG2 cells - 32 hour (AID 1224877); further: nearly all actives have a fitted effect of over 55% in size
# Method in brief: as §4
smiles,measurement,setting,value
CCCCOC(=O)COc1ccc(Cl)cc1Cl,max response,[1],-3.14% and 1.1%
same,Potency,[2],inactive
same,Potency,[3],inactive
same,Potency,[4],inactive
same,Potency,[5],inactive
same,Potency,[6],inactive
same,Potency,[7],inactive
same,outcome,[8],inactive
same,Potency,[9],inactive
same,outcome,[10],inactive
same,outcome,[11],inactive
same,Potency,[12],inactive
same,Potency,[13],inactive
same,outcome,[14],inactive
same,Potency,[15],inactive
same,Potency,[16],inactive
same,Potency,[17],inactive
same,outcome,[18],inactive
CC(C)(C)[C@@H](O)[C@@H](Cc1ccc(Cl)cc1)n1cncn1,Potency,[2],inactive
same,Potency,[3],inactive
same,Potency,[4],inactive
same,Potency,[5],inactive
same,Potency,[6],inactive
same,Potency,[7],inactive
same,outcome,[8],inactive
same,Potency,[9],inactive
same,outcome,[10],inactive
same,outcome,[11],inactive
same,Potency,[13],inactive
same,outcome,[14],inactive
same,Potency,[15],inactive
same,Potency,[16],inactive
same,Potency,[17],inactive
same,outcome,[18],inactive
C=CCNC(N)=S,max response,[1],-13.5% and 2.87%
same,Potency,[2],inactive
same,Potency,[3],inactive
same,Potency,[4],inactive
same,Potency,[5],inactive
same,Potency,[6],inactive
same,Potency,[7],inactive
same,outcome,[8],inactive
same,Potency,[9],inactive
same,outcome,[10],inactive
same,outcome,[11],inactive
same,Potency,[12],inactive
same,Potency,[13],inactive
same,outcome,[14],inactive
same,Potency,[15],inactive
same,Potency,[16],inactive
same,outcome,[18],inactive
C#CCN(C)Cc1ccccc1,max response,[1],-0.876% and -0.317%
same,Potency,[2],inactive
same,Potency,[3],inactive
same,Potency,[4],inactive
same,Potency,[5],inactive
same,Potency,[6],inactive
same,Potency,[7],inactive
same,outcome,[8],inactive
same,Potency,[9],inactive
same,outcome,[10],inactive
same,outcome,[11],inactive
same,Potency,[12],inactive
same,Potency,[13],inactive
same,outcome,[14],inactive
same,Potency,[15],inactive
same,Potency,[16],inactive
same,Potency,[17],inactive
same,outcome,[18],inactive
CCCCCC1=CCCC1=O,max response,[1],5.34% and -3.52%
same,Potency,[2],inactive
same,Potency,[3],inactive
same,Potency,[4],inactive
same,Potency,[5],inactive
same,Potency,[6],inactive
same,Potency,[7],inactive
same,outcome,[8],inactive
same,Potency,[9],inactive
same,outcome,[10],inactive
same,outcome,[11],inactive
same,Potency,[12],inactive
same,Potency,[13],inactive
same,Potency,[15],inactive
same,Potency,[16],inactive
same,Potency,[17],inactive
same,outcome,[18],inactive
O=C(OCCOCCOC(=O)c1ccccc1)c1ccccc1,max response,[1],-18.1%
same,Potency,[2],inactive
same,Potency,[3],inactive
same,Potency,[4],inactive
same,Potency,[5],inactive
same,Potency,[6],inactive
same,Potency,[7],inactive
same,outcome,[8],inactive
same,Potency,[9],inactive
same,outcome,[10],inactive
same,outcome,[11],inactive
same,Potency,[15],inactive
same,Potency,[16],inactive
same,Potency,[17],inactive
C=C(C)C(=O)Nc1ccc(Cl)c(Cl)c1,Potency,[1],19.7 µM (active) and 24.4 µM (active)
same,Potency,[2],inactive
same,Potency,[3],inactive
same,Potency,[4],inactive
same,Potency,[5],inactive
same,Potency,[6],inactive
same,Potency,[7],inactive
same,outcome,[8],inactive
same,Potency,[9],inactive
same,outcome,[10],inactive
same,outcome,[11],inactive
same,Potency,[12],19.7 µM (active) and 21.8 µM (active)
same,outcome,[14],inactive
same,Potency,[15],inactive
same,Potency,[16],inactive
same,Potency,[17],inactive
same,outcome,[18],inactive
C[Si](O[Si](C)(C)C)O[Si](C)(C)C,max response,[1],1.67% and 1.77%
same,Potency,[2],inactive
same,Potency,[3],inactive
same,Potency,[4],inactive
same,Potency,[5],inactive
same,Potency,[6],inactive
same,Potency,[7],inactive
same,outcome,[8],inactive
same,Potency,[9],inactive
same,outcome,[10],inactive
same,outcome,[11],inactive
same,Potency,[12],inactive
same,Potency,[13],inactive
same,Potency,[15],inactive
same,Potency,[16],inactive
same,Potency,[19],inactive
COc1cc(Cc2cnc(N)nc2N)cc(OC)c1OC,max response,[1],-23% and -15.6%
same,Potency,[2],inactive
same,Potency,[3],inactive
same,Potency,[4],inactive
same,Potency,[5],inactive
same,Potency,[6],inactive
same,Potency,[7],inactive
same,outcome,[8],inactive
same,Potency,[9],inactive
same,outcome,[10],inactive
same,outcome,[11],inactive
same,Potency,[12],inactive
same,Potency,[13],inactive
same,outcome,[14],inactive
same,Potency,[15],inactive
same,Potency,[16],inactive
same,outcome,[18],inactive
O=C(O)[C@H](O)[C@@H](O)[C@H](O)[C@H](O)CO,max response,[1],-0.628% and 0.139%
same,Potency,[3],inactive
same,outcome,[20],inactive
same,Potency,[4],inactive
same,Potency,[5],inactive
same,Potency,[6],inactive
same,outcome,[8],inactive
same,Potency,[9],inactive
same,outcome,[11],inactive
same,Potency,[12],inactive
same,Potency,[13],inactive
same,Potency,[15],inactive
same,Potency,[16],inactive
same,outcome,[18],inactive
CC1=C(C)S(=O)(=O)CCS1(=O)=O,Potency,[2],inactive
same,Potency,[3],inactive
same,outcome,[20],inactive
same,Potency,[4],inactive
same,Potency,[5],inactive
same,Potency,[6],inactive
same,Potency,[7],inactive
same,outcome,[8],inactive
same,Potency,[9],inactive
same,outcome,[10],inactive
same,outcome,[11],inactive
same,Potency,[12],inactive
same,Potency,[13],inactive
same,outcome,[14],inactive
same,Potency,[15],inactive
same,Potency,[16],inactive
same,Potency,[17],inactive
same,outcome,[18],inactive
O=[N+]([O-])c1ccc(/C=C/c2ccc([N+](=O)[O-])cc2S(=O)(=O)O)c(S(=O)(=O)O)c1,max response,[1],6.57% and 8.56%
same,Potency,[2],inactive
same,Potency,[3],inactive
same,Potency,[4],inactive
same,Potency,[5],inactive
same,Potency,[6],inactive
same,Potency,[7],inactive
same,outcome,[8],inactive
same,Potency,[9],inactive
same,outcome,[10],inactive
same,outcome,[11],inactive
same,Potency,[12],inactive
same,Potency,[13],inactive
same,outcome,[14],inactive
same,Potency,[15],inactive
same,Potency,[16],inactive
same,Potency,[17],inactive
